Data: PubChem BioAssay
Active and inactive are the calls of the source.

Assays:
[1] = tested on: wheat germ agglutinin (Triticum aestivum), Alexa647-labelled; test: Alexa647-WGA lectin binding to printed small molecules – biochemical, small-molecule microarray, 635/667 nm fluorescence, artefact control for SMM control-protein annotation, profiling panel (AID 1140); conditions: WGA-A647 binding, 635 nm fluorescence, higher = more signal;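 note: score merges 667 nm feature emission with signal to noise over triplicate slides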
[2] = target: Luciferin 4-monooxygenase (Photinus pyralis) (UniProt P08659); test: inhibition of purified Photinus pyralis luciferase – biochemical, luminescence, purified enzyme, 2006 set, primary screen (AID 1141); conditions: purified firefly luciferase, SteadyGlo luminescence, 30 min; higher = more signal, called active from +8 up or from −8 down;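 note: cell-free assay with purified firefly luciferase at 100 ng per well in PBS; test concentration not given here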
[3] = tested on: Wnt5a (protein binding on small-molecule microarray); test: small molecules binding Wnt5a protein – biophysical, small-molecule microarray, 635/667 nm fluorescence, primary screen (AID 1142); conditions: 635 nm fluorescence, higher = more signal;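 note: fluorescence read at 667 nm with signal to noise per printed feature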
[4] = ATP-based viability of Huh7 replicon cells – cell-based, CellTiter-Glo luminescence, basal, 48 h, cytotoxicity control for HCV replication inhibitor project, primary screen (AID 1143); conditions: higher = more signal, called active from +8 up or from −8 down;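 note: Huh7 hepatoma cells carrying a hepatitis C replication reporter with no stimulus; test concentration not given here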
[5] = basal CRE-LacZ reporter activity in PC12 – cell-based, unstimulated, primary screen (AID 1145); conditions: no forskolin, luminescence, 4.5 h, higher = more signal, called active from +8 up or from −8 down
[6] = forskolin-driven CRE-LacZ activity in PC12 – cell-based, CRE-LacZ reporter, forskolin-stimulated, primary screen (AID 1146); conditions: luminescence, 4.5 h, higher = more signal, called active from +8 up or from −8 down;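 note: PC12 cells with 6xCRE LacZ reporter stimulated by forskolin 10 µM; beta-galactosidase reporter signal reflecting CREB driven transcription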
[7] = target: Streptavidin (Streptomyces avidinii) (UniProt P22629); test: compounds binding control protein streptavidin – biophysical, small-molecule microarray, 635/667 nm fluorescence, artefact control for SMM compound annotation, primary screen (AID 1147); conditions: higher = more signal;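 note: signal reflects streptavidin binding to arrayed compounds as a control protein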
[8] = probe aInhba binding on compound microarray – biochemical, small-molecule microarray, 635/667 nm fluorescence, primary screen (AID 1148); conditions: higher = more signal;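 note: score merges 667nm spot fluorescence with signal-to-noise for antibody binding to printed compounds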
Torsin-1A (Homo sapiens) [9] = target: Torsin-1A (Homo sapiens) (UniProt O14656); test: TOR1A wild-type binding on microarray – cell lysate, small-molecule microarray, lysate, 635/667 nm, primary screen (AID 1149); conditions: COS7 hTOR1A-WT lysate, 635 nm fluorescence, higher = more signal
Torsin-1A (Homo sapiens) [10] = target: Torsin-1A (Homo sapiens) (UniProt O14656); test: torsin A mutant lysate binding on microarrays – cell lysate, small-molecule microarray, COS7 lysate, 635/667 nm fluorescence, primary screen (AID 1150); conditions: COS7 hTOR1A mutant lysate, 635 nm fluorescence, higher = more signal;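 note: score pools 667 nm emission and signal to noise measuring lysate protein binding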
[11] = tested on: Sonic hedgehog protein (Shh); test: Sonic hedgehog microarray binding compounds – biochemical, small-molecule microarray, 635/667 nm fluorescence, primary screen (AID 1151); conditions: 635 nm fluorescence, higher = more signal;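 note: Shh protein binding to compounds spotted on small-molecule microarray slides; score combines spot fluorescence intensity with signal-to-noise across triplicate slides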
[12] = optical density shifts of acrAB sulA E. coli – strain DRC41, OD650, 48 h, E. coli filamentation inducer project, primary screen (AID 1152); conditions: higher = more signal, called active from +8 up or from −8 down;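 note: E. coli MC1000 strain DRC41 lacking acrAB efflux pump and sulA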
[13] = probe aLefty1 binding on compound microarray – biochemical, small-molecule microarray, 635/667 nm fluorescence, primary screen (AID 1153); conditions: higher = more signal;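 note: score merges spot fluorescence with signal-to-noise ratio from the scanned slide images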
[14] = plasmodial surface anion channel blockers, osmotic lysis – cell-based, P. falciparum Indochina, OD700, 1 h, primary screen (AID 1154); conditions: P. falciparum Indochina infected RBC osmotic lysis, higher = more signal, called active from +8 up or from −8 down
[15] = plasmodial surface anion channel blockers, osmotic lysis – cell-based, P. falciparum Indochina, OD700, 2 h, primary screen (AID 1155);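 note: lysis reports solute entry through the parasite surface anion channel PSAC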; conditions: P. falciparum Indochina infected erythrocytes, higher = more signal, called active from +8 up or from −8 down
[16] = changes in parasitized red cell lysis, either direction – P. falciparum Indochina, OD700, 3 h, PSAC antagonist project, primary screen (AID 1156); conditions: P. falciparum-infected erythrocytes, osmotic lysis, higher = more signal, called active from +8 up or from −8 down
[17] = plasmodial surface anion channel blockers, osmotic lysis – cell-based, P. falciparum Indochina, OD700, 18 h, primary screen (AID 1157); conditions: P. falciparum Indochina infected erythrocytes, osmotic lysis OD700, 18 h; higher = more signal, called active from +8 up or from −8 down
[18] = S6 kinase pathway phospho-S6 level changes – cell-based, A549, cytoblot, luminescence, serum-stimulated, primary screen (AID 1158); conditions: 5 h, higher = more signal;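 note: serum-stimulated A549 lung adenocarcinoma cells; signal is phosphorylated S6 detected by cytoblot immunostaining with HRP secondary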
[19] = target: NADPH oxidase 2 (Homo sapiens) (UniProt P04839); test: compounds shifting NOX2 Amplex Red fluorescence – cell-based, HEK293-NOX2, PMA-stimulated, NOX inhibitor project, primary screen (AID 1159); conditions: 45 min, higher = more signal, called active from +8 up or from −8 down; note: test concentration not given here
[20] = target: NADPH oxidase 4 (Homo sapiens) (UniProt Q9NPH5); test: compounds shifting NOX4 Amplex Red fluorescence – cell-based, HEK293-NOX4, tetracycline-induced, NOX inhibitor project, primary screen (AID 1160); conditions: HEK293-NOX4, Amplex Red H2O2 fluorescence, 45 min; higher = more signal, called active from +8 up or from −8 down
Chain of NADPH oxidase 4 (Homo sapiens) (Q9NPH5 whole entry, looked up): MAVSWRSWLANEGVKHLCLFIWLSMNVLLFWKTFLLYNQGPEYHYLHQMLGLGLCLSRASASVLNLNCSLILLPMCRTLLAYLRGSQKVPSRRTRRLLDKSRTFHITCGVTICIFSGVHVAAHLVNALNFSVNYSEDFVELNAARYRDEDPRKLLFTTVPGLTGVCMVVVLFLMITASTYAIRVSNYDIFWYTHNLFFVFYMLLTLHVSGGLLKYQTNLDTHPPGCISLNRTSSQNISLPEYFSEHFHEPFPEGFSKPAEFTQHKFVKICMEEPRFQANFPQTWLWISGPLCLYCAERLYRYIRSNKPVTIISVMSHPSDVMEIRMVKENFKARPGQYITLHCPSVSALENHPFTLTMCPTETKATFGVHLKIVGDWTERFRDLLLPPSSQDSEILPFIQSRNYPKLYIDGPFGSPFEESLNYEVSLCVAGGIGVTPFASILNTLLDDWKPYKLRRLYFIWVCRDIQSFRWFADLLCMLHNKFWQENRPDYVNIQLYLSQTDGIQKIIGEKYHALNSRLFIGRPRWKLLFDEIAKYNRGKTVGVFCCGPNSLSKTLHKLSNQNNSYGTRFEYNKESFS

Chain of Streptavidin (Streptomyces avidinii) (P22629 whole entry, looked up): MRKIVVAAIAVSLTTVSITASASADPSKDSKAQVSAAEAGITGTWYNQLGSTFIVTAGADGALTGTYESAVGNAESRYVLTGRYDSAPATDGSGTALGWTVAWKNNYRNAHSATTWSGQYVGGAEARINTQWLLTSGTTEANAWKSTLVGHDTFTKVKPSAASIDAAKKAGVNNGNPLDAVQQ
Chain of NADPH oxidase 2 (Homo sapiens) (P04839 whole entry, looked up): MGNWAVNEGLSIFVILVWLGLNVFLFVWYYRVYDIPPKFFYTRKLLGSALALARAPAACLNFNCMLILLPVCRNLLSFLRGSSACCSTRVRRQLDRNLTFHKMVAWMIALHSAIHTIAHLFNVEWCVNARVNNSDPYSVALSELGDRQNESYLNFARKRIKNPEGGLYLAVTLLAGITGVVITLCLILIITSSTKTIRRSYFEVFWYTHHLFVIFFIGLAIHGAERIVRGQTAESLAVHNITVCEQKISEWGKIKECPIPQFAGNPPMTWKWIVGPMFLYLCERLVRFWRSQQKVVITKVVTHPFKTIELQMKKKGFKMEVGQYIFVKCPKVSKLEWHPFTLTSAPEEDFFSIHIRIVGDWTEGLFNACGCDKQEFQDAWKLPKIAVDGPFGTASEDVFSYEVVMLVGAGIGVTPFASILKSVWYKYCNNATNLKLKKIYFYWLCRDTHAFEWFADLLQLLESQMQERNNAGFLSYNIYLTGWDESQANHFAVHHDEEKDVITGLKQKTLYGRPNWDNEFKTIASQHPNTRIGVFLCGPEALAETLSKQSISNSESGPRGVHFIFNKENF
Chain of Luciferin 4-monooxygenase (Photinus pyralis) (P08659 whole entry, looked up): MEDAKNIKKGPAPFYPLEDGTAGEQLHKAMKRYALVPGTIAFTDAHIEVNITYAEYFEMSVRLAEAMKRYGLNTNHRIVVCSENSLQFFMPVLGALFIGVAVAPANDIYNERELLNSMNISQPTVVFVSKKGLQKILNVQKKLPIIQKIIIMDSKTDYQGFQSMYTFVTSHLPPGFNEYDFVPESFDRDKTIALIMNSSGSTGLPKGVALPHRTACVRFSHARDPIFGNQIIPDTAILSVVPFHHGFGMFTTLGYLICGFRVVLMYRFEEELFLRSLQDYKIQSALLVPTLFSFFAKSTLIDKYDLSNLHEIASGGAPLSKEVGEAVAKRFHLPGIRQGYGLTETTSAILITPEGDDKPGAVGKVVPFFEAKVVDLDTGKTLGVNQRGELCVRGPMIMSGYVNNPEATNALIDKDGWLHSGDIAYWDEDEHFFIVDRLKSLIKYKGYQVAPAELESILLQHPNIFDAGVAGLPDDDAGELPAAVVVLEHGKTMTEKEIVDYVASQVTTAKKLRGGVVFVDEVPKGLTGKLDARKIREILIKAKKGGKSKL
Chain of Torsin-1A (Homo sapiens) (O14656 whole entry, looked up): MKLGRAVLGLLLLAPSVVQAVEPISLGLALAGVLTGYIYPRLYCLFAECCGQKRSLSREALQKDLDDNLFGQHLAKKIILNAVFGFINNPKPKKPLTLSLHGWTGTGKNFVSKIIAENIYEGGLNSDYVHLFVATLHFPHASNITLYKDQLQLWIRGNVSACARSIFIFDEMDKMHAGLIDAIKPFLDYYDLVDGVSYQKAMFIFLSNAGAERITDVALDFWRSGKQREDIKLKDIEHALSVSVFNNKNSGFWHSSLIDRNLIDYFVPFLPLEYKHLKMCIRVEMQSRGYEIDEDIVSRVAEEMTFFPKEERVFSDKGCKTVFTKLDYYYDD

| Compound | composite z-score [1] | z-score [2] | composite z-score [3] | z-score [4] | z-score [5] | z-score [6] | composite z-score [7] | composite z-score [8] | composite z-score (Torsin-1A (Homo sapiens) [9]) | composite z-score (Torsin-1A (Homo sapiens) [10]) | composite z-score [11] | z-score [12] | composite z-score [13] | z-score [14] | z-score [15] | z-score [16] | z-score [17] | z-score [18] | z-score [19] | z-score [20] |
| --- | --- | --- | --- | --- | --- | --- | --- | --- | --- | --- | --- | --- | --- | --- | --- | --- | --- | --- | --- | --- |
| O=C(NO)[C@]1(Cc2ccccc2)N=C(c2ccc(OCCCO)cc2)O[C@@H]1c1ccccc1 | 0.162 | -2.34 (inactive) | -0.229 | -1.7 (inactive) | 3.01 (inactive) | -1.91 (inactive) | -0.585 | -0.0782 | -0.427 | 0.411 | -0.351 | 3.88 (inactive) | 0.0278 | 15 (active) | 0.971 (inactive) | -0.479 (inactive) | -0.21 (inactive) | 2.81 | 0.709 (inactive) | 0.551 (inactive) |
| C=CCC(OC(C)=O)[C@@H]1[C@@H](N(Cc2cccc3ccccc23)C(=O)Cc2ccc(OC)cc2)c2cc(OCCCO)ccc2N1C(=O)Cc1ccc(OC)cc1 (stereo not given in full) | 0.349 | -0.369 (inactive) | -0.143 | -0.627 (inactive) | 1.78 (inactive) | -1.2 (inactive) | 0.131 | -0.0986 | 0.271 | -0.482 | 0.0188 | 2.17 (inactive) | 0.051 | 1.62 (inactive) | 0.317 (inactive) | 0.119 (inactive) | 0.506 (inactive) | 0.623 | 0.459 (inactive) | -0.451 (inactive) |
| O=C(N1CCCCC1)[C@@]1(Cc2ccccc2)N=C(c2ccc(OCCCO)cc2)O[C@H]1c1ccccc1 | 1.07 | -1.52 (inactive) | 0.578 | -5.07 (inactive) | 0.414 (inactive) | -1.06 (inactive) | 1.13 | 0.749 | 0.599 | 1.42 | -0.401 | 0.696 (inactive) | 1.17 | 14.3 (active) | 2.37 (inactive) | 2.82 (inactive) | -0.657 (inactive) | 0.845 | -2.63 (inactive) | 0.489 (inactive) |
| CC(C)[Si](C#C[Si](C(C)C)(C(C)C)C(C)C)(O[C@H](C)c1cn([C@H](C)c2ccccc2)nn1)C(C)C | 0.625 | -1.4 (inactive) | 0.0985 | -1.48 (inactive) | -0.332 (inactive) | -1.59 (inactive) | 0.434 | -0.0209 | 0.144 | 0.477 | 1.14 | 2.49 (inactive) | 0.241 | 0.792 (inactive) | -0.533 (inactive) | -0.926 (inactive) | -1.01 (inactive) | 0.728 | 0.586 (inactive) | 0.587 (inactive) |
| CC(C)NC(=O)[C@@H]1c2ccccc2C(=O)N(Cc2cc(F)cc(C(F)(F)F)c2)[C@H]1c1ccc(CO)cc1 | -1.21 | -0.758 (inactive) | -0.0581 | 0.142 (inactive) | -0.529 (inactive) | -1.08 (inactive) | -0.95 | -0.329 | -0.479 | -0.0988 | -0.72 | 1.39 (inactive) | -0.113 | 2.06 (inactive) | 0.391 (inactive) | 1.47 (inactive) | 0.178 (inactive) | 0.161 | 0.146 (inactive) | 1.08 (inactive) |
| C=C1C=C(Br)C2(OCCCO2)[C@H]2OC12 (stereo not given in full) | -0.903 | -0.914 (inactive) | -0.093 | 0.15 (inactive) | 0.199 (inactive) | 0.676 (inactive) | 0.61 | -0.128 | 0.639 | 0.495 | 0.411 | 0.659 (inactive) | -0.147 | -0.14 (inactive) | 0.146 (inactive) | -0.334 (inactive) | -0.12 (inactive) | -0.281 | 0.868 (inactive) | 0.0158 (inactive) |
| COC(=O)[C@@]1(CCC(=O)OC(C)(C)C)COC(c2ccc(OCCCO)cc2)=N1 | -1.57 | -1.4 (inactive) | -0.328 | -0.243 (inactive) | 0.694 (inactive) | -1.14 (inactive) | -1.44 | -0.109 | -1.3 | -0.742 | -1.03 | 1.06 (inactive) | 0.0721 | 21 (active) | 3.26 (inactive) | 0.0081 (inactive) | 0.613 (inactive) | 0.21 | -0.0972 (inactive) | 0.562 (inactive) |
| [N-]=[N+]=NCc1ccccc1C[C@@]1(C(=O)NCc2ccccc2)N=C(c2ccc(OCCCO)cc2)O[C@@H]1c1ccccc1 | 1 | -1.15 (inactive) | 0.238 | -5.27 (inactive) | 0.596 (inactive) | -0.942 (inactive) | 0.229 | -0.025 | 0.0526 | 1.48 | -0.353 | 1.75 (inactive) | 0.277 | 21 (active) | 5.58 (inactive) | 1.81 (inactive) | -0.217 (inactive) | 0.969 | 1.2 (inactive) | 0.964 (inactive) |
